# A selection: hits, their analogues and other compounds. The true share with any hit is near 2.2%.
# Abeta yeast res: restores growth of yeast expressing A-beta42 peptide; 410,000 tested, 0.063% active; Potency, µM (top dose mostly 46.1 µM), hits mostly activators; yeast expressing A-beta42, growth rescue, OD600, 48 h; response scale: 0% DMSO, 100% iron-clioquinol control; also: nearly all actives have a fitted effect of over 55% in size
#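 Growth rescue measured by 600 nm absorbance after 48 h yeast culture at 30 C with compound. Values normalized between DMSO and an equimolar ferric chloride plus clioquinol control.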
# TDP43 rescue: TDP-43 toxicity inhibition in yeast; TDP-43 expressing yeast growth rescue, BacTiter-Glo, 24 h; 410,000 tested, 1.8% active; Potency, µM (doses to about 46.1 µM), inactives show at the highest dose growth rescue (activation), hits mostly activators; also: % of control where 0% means no effect; nearly all actives have a fitted effect of over 50% in size
#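 Yeast expressing TDP-43 (pregrown in raffinose, seeded at OD600=0.02 in galactose medium) exposed to compounds 24 hr at 30 deg C. Growth read by BacTiter-Glo luminescence; rescue of toxicity appears as increased signal.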
# Mito fusion act: inhibitors of mitochondrial division or activators of mitochondrial fusion; S. cerevisiae fusion-defective mutant growth rescue, CellTiterGlo 48 h; 320,000 tested, 0.23% active; Potency, µM (highest dose often 46.1 µM), without a hit: top-dose growth rescue (activation), hits mostly activators; also: % of control where 0% means no effect; nearly all actives have a fitted effect of over 45% in size
#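 Yeast fusion mutant, YPEG (non-fermentable carbon), compound, 48 h at 37C non-permissive; CellTiterGlo added, 10 min RT, luminescence read. Rescued growth = division inhibition.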
# FUS yeast rescue: suppressors of FUS proteinopathy in yeast; S. cerevisiae FUS-expressing, growth rescue, OD600, 24 h; Potency, µM (highest dose often 76.6 µM), actives largely listed as activators; 390,000 tested, 0.24% active; AID 1347120;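 also: plate controls were DMSO vehicle for no effect and reference control for full effect; nearly all actives have a fitted effect of over 55% in size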
#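 Absorbance at 600 nm, taken 24hr after compound addition, measured rescue of FUS-yeast growth at 30C. Induction used 2% galactose with seeding at OD 0.005. Controls: CP55940 from 92uM final, DMSO only.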
# aSyn yeast inh: alpha-synuclein toxicity inhibition in yeast | Potency, µM (doses to about 46.1 µM), for inactives: top-dose growth rescue (activation), usual class: activators | Yeast expressing alpha-synuclein, growth rescue, BacTiter-Glo, 24 h | 370,000 tested, 0.14% active; also: % of control where 0% means no effect; nearly all actives have a fitted effect of over 65% in size
#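 Galactose-induced alpha-syn yeast (OD600=0.02, raffinose-pregrown) + pinned cpd, 24 hr, 30 deg C; growth by BacTiter-Glo luminescence. Growth restoration scores as activation.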
# * marks the source's active call; other numbers are inactive results; i = inactive; ? = inconclusive; . = no result given; [ ] = remark or other dose. Calls follow the shape of the dose curve; as a rule, active = well fitted curve in the direction sought with a large enough effect; inconclusive = small, poorly fitted or top-dose-only effect, or another doubt; inactive = no such curve, though single readings can be large; an effect the other way counts as inactive or inconclusive. Potency is read from the fitted curve at half-maximal effect.
SMILES,Abeta yeast res,TDP43 rescue,Mito fusion act,FUS yeast rescue,aSyn yeast inh
CC=Cc1cc(OC)c2c(c1)C(C)C(c1ccc(O)c(OC)c1)O2 (stereo not given),i,35.5µM*,.,?,?
O=c1cc2c(nn1Cc1ccccc1)-c1ccccc1CC2,i,18.6%,1.7%,i,5.8%
Cc1nc2ccccc2c(C)c1C(=O)c1ccccc1,i,14.1µM*,5.5%,i,2.8%
S=C1N(c2ccccc2)C(c2ccc(Br)cc2)N2CCCN12 (stereo not given),i,12.6µM*,4.0%,i,20.3%
CCOC(=O)c1c(/C=N/Nc2ccccc2)c2sc(C)cc2n1C,.,.,8.4%,.,.
NC(=O)CSc1nc2scc(-c3ccco3)c2c(=O)n1-c1ccccc1,i,1.6%,2.9%,22.4µM*,-0.6%
O=C(Nc1ccon1)c1cccc(C(F)(F)F)c1,i,-14.4%,-1.9%,i,-0.1%
O=C(COc1ccccc1)Nc1ccc2nc(SCC(=O)N3CCCC3)sc2c1,i,31.6µM*,.,i,.
Cc1ccc(S(=O)(=O)c2nnn3c2nc(N2CCC(C(N)=O)CC2)c2cc(Cl)ccc23)cc1C,i,10.3%,.,25.1µM*,.
CCCCn1nnnc1C(c1ccccc1)N1CCN(c2ccc(F)cc2)CC1 (stereo not given),i,28.2µM*,.,i,14.5%
COc1ccc2c(c1)CCCC2NS(=O)(=O)OCC(Cl)(Cl)Cl (stereo not given),i,35.5µM*,0.0%,i,-3.2%
Cc1cc(Nc2ccccc2C)n2nc(Cc3ccc(Cl)cc3)nc2n1,i,17.8µM*,.,i,.
Cc1ccc(CNC(=O)COC(=O)Cn2nc(C)c([N+](=O)[O-])c2C)cc1,i,-3.5%[0.397 µM],0.7%,i,3.8%
Cc1ccc(-c2c(C(=O)NC3CCCC3)oc(=O)c3ccccc23)cc1,.,.,.,i,.
COc1cc(OC)c(OC)cc1/C=C/c1ccc2ccccc2n1,.,.,.,.,-0.3%
COc1ccc(-c2ccccc2)cc1NC(=O)C1(C)CCN1C(=O)C(C)C (stereo not given),i,35.5µM*,.,?,2.4%
CC1(C(=O)NS(=O)(=O)c2ccc(Cl)cc2)CCN1C(=O)Cc1cccc2ccccc12 (stereo not given),i,2.9%,.,i,0.5%
CCc1nnc(NC(=O)c2nc(SCc3ccc(F)cc3)ncc2Cl)s1,i,15.8µM*,.,?,.
O=C(COC(=O)c1ccccc1C(=O)c1ccccc1)Nc1ccc(SC(F)F)cc1,i,13.8%,15.8µM*,?,0.4%
CCOc1ccc(N2C(=O)CC(Sc3n[nH]c(-c4ccccc4)n3)C2=O)cc1 (stereo not given),i,3.55µM*,-6.6%,i,-53.7%
CCC(C)c1ccc(C(C)NC(=S)NC2CCCCC2)cc1 (stereo not given),i,23.2%,-6.8%,i,-4.1%
N#C/C(=C\c1ccccc1O)C(=O)Nc1ccccn1,i,12.2%,-7.5%,i,-5.5%
Cc1ccc(COC[C@H](CC(C)C)N2CCN(C(=O)c3cccc(C(F)(F)F)c3)CCC2=O)cc1,i,15.8µM*,.,4.47µM*,11.7%
C/C(=N\NC(=O)c1c(Cl)cnn1C)c1ccc(NC(=O)c2ccc(Br)o2)cc1,i,-7.3%,-2.2%,i,1.2%
COc1ccc(/C=C2\SC(N3CCCCC3)=NC2=O)cc1,i,24.9%,23.9%,i,1.6%
SMILES,Abeta yeast res,TDP43 rescue,Mito fusion act,FUS yeast rescue,aSyn yeast inh
COc1ccc(Cn2c(C(=O)O)c(CNCCc3ccccc3Cl)c3ccc(C)cc32)cc1,i,?,.,14.1µM*,.
Cc1csc2ncnc(N3CCN(S(=O)(=O)c4cccc(C(F)(F)F)c4)CC3)c12,i,17.8µM*,21.0%,.,11.8%
COc1ccccc1OCc1ccc(C(=O)N2CCCCC2)o1,i,9.2%,5.6%,i,1.2%
COCCCn1c(N)c(-c2nc3ccccc3n2C)c2nc3ccccc3nc21,i,-7.9%,19.6%,i,-0.3%
O=c1cc2c(nn1Cc1ccc(F)cc1)-c1ccccc1CC2,i,16.6%,12.6µM*,i,-7.9%
CC(C)c1ccc(NC2CCCN(C(=O)CCN3Cc4ccccc4C3=O)C2)cc1 (stereo not given),i,20.7%,32.4%,i,-4.1%
O=C(Cc1ccc(OCCC2CCCCC2)cc1)NO,.,.,.,.,5.62µM*
O=C(COC(=O)c1cc([N+](=O)[O-])ccc1N1CCOCC1)c1ccccc1Cl,i,?,-1.0%,i,10.4%
CC(C)CC(COCc1cccc(C(F)(F)F)c1)N1CCN(C(=O)c2cccc(C(F)(F)F)c2)CCC1=O (stereo not given),i,25.2%,14.7%,?,22.3%
CSc1c(-c2ccccn2)c(N)nn1C(=O)C1CC1,i,11.2µM*,3.6%,i,13.4%
CC(C)N(Cc1ccccc1)C(=S)NC(=O)C1(C)CC1(Cl)Cl (stereo not given),?,35.5µM*,2.9%,i,0.3%
CCOc1ccccc1NS(=O)(=O)c1cccc2nsnc12,i,26.3%,4.1%,i,2.3%
COc1ccc(-c2cc(C(=O)N3CCCc4ccccc43)no2)cc1,i,10µM*,16.9%,.,1.2%
COc1cc(C(=O)N2CCc3c([nH]c4ccccc34)C2c2ccc(C)cc2)cc(OC)c1OC (stereo not given),i,2.0%,.,14.1µM*,.
O=C(CSC1=NNC(c2ccccn2)S1)Nc1cccc(Cl)c1 (stereo not given),15.8µM*,?,0.5%,i,8.91µM*
CCOC(=O)c1ccccc1NC(=O)COC(=O)c1cc([N+](=O)[O-])ccc1N1CCOCC1,i,17.8µM*,?,i,4.2%
Cc1ccc(S(=O)(=O)N2CCOCC2)cc1NC(=O)COC(=O)CCc1c[nH]c2ccccc12,i,-6.3%,.,.,-2.6%
O=C(CN1CCc2onc(-c3ccc(-n4cc(COc5ccc([N+](=O)[O-])cc5)nn4)cc3)c2C1=O)N1CCOCC1,.,.,.,i,.
COc1cc(OC)cc(-c2sc3ccc(OC)cc3c2C#CCO)c1,i,?,.,?,7.9%
CCc1ccc(NC(=O)Cn2c(=O)n(CCC(=O)NCCc3ccc(Cl)cc3)c(=O)c3ccccc32)cc1,i,8.0%,.,i,.
O=C(OCc1cn(Cc2cccc(C(F)(F)F)c2)nn1)N1CCOCC1,.,.,.,i,.
O=C(OCc1cn(Cc2ccc(C(F)(F)F)cc2)nn1)N1CCCC1,.,.,.,i,.

# Bioassay records from PubChem BioAssay.
